Structures are written as SMILES. About 83,000 compounds went through this panel and 20% of them were active in at least one assay; those are over-represented in the sample as a whole.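 How to read the values: 0–100, growth inhibition (40 = 60% inhibited); 0, no net growth; -100 to 0, cell death (-40 = 40% of starting cells died; -100 = all dead).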 Unmarked numbers belong to inactive results. Calls of active or inactive are those of the source. How the source made its calls: active means growth percent below 10; inactive means the rest.

Here are results for 40 compounds from PubChem BioAssay (NCI).

In the experiment the test system is HL-60(TB) leukemia. Put plainly: NCI-60 one-dose screen, 48 h (100 = growth as untreated, 0 = no growth, -100 = all killed). Conditions: 10 µM unless noted.
Regarding `CC(=O)OC1CCC2(C)C(CCC3C4CC=C(C(C)=O)C4(C)OC(=O)CC32)C1` (stereo not given), the growth is -39.8% (active).
The same measure for `COC(=O)c1ccc(CSc2nnc(-c3ccncc3)o2)cc1`: 95.5%; for `Cc1nc2nc(SCC(=O)O)[nH]c2c(=O)[nH]1`: 94.7%.
Regarding `COc1ccc(NC(=O)CSc2nc(-c3ccc(OC)c(OC)c3)cc(-c3cc(OC)c(OC)c(OC)c3)n2)cc1`, the growth is 115%.
The same measure for `COC(=O)c1ccc2c(c1)c1c(C)c3ccncc3c(C)c1n2C`: 32.5%; for `CCOC(=O)C1=C(Nc2ccc(OC)cc2)C(N)=NC1=N`: 3.35% (active); for `CCn1cc(C(=O)O)c(=O)c2cc(F)c(N3CCN(S(=O)(=O)c4ccc(Cl)cc4Cl)CC3)cc21`: -51.7% (active).
For `O=C(NN=C1CCCCC1)C(=O)NN=C1CCCCC1`, the growth is 81.5%.
The same measure for `CNS(=O)(=O)Nc1nccc(Cc2c(C)c3ccc(Oc4ncccn4)cc3oc2=O)c1F`: 27.9%; for `COc1ccc2c(c1OC)C(=O)O[C@@H]2[C@H]1c2c(c(C#CC#Cc3ccc(F)c(F)c3)c3c(c2OC)OCO3)CCN1C`: 76.9%.
The same measure for `Cc1nc2cnc(N)c(C#Cc3cncc(C(=O)Nc4ccc(CN5CCN(C)CC5)c(C(F)(F)F)c4)c3)c2nc1C`: -16.4% (active); for `CNc1ccccc1C(=O)N/N=C/C=C/c1ccccc1`: -32.6% (active).
The same measure for `O=C(c1ccccc1)c1ccc(C2CCCCC2)cc1`: 101%; for `CCCCOc1nc2c(C)cccc2cc1-c1cc(-c2ccc(Cl)cc2)nc(-c2ccc(Cl)cc2)c1`: 98.8%; for `O=C(N/N=C/c1c(Cl)cccc1Cl)c1cccc(Nc2ccnc(C(F)(F)F)c2)c1`: 98.3%.
For `C/C(=N\Nc1ccccc1)c1ccc(NC2=CC(=O)c3ccccc3C2=O)cc1`, the growth was 80.6%.
The same measure for `CCOC(=O)CSC(=S)SCC(=O)OCC`: 103%; for `COc1ccc(Nc2c3c4c(cccc4[nH]c2=O)C(=O)c2ccccc2-3)cc1`: -60.4% (active); for `Cc1c(/C=C/[N+](=O)[O-])ccc2c1[nH]c1ccccc12`: 67.3%.
The same measure for `CC1CC2C3CCC4=CC(=O)CCC4(C)C3CCC2(C)C1(O)C(=O)CO` (stereo not given): 75.4%; for `C=C1C(=O)O[C@H]2[C@H]1CC/C(Cn1cc(Cn3ccc4ccccc43)nn1)=C\CC[C@@]1(C)O[C@@H]21`: -48.5% (active); for `CCC(=O)NC(O)C(Cl)(Cl)C(C)Cl` (stereo not given): 119%.
The same measure for `COc1ccc(/C=C/c2nc(Nc3ccc(S(=O)(=O)NC(C)=O)cc3)c3ccccc3n2)cc1`: 85.7%; for `CC(=O)c1ccc(Nc2nc(C(C)=O)c(C)s2)cc1`: 88%.
Regarding `O=C(c1nc2ccccc2[nH]1)C1C(c2cccc([N+](=O)[O-])c2)C2CC3CCCCC3N2[C@@]12C(=O)Nc1cc(Cl)ccc12` (stereo not given in full), the growth is 4.05% (active).
The same measure for `FC(F)(F)c1ccc(-c2cnc(Cl)nc2N2CCC3(CC2)OCCO3)cc1`: 83.6%; for `CC1C(/C=N/Nc2ccccc2)C(C#N)(C#N)C1(C#N)C#N` (stereo not given): 54.3%.
Consider `Nc1ccc2c(c1)C(=O)c1cc(Cl)c(Cl)cc1-2`, for which the growth was 76.2%.
The same measure for `Cc1ccc2c(C(C[N+](=O)[O-])c3ccco3)c(-c3ccccc3)[nH]c2c1` (stereo not given): -5.69% (active); for `COc1ccc(/C=C2\CCCC3=C2N=C2SC=NN2C3c2ccc(OC)c(OC)c2)cc1OC` (stereo not given): 15%.
The same measure for `CCOc1c(C#N)nnc2c(C#N)c(NC(=O)c3ccccc3)nn12`: 104%.
The same measure for `Cc1[nH]c(-c2nc3ccccc3[nH]2)c(C)c1C(=O)N1CCc2sccc2C1`: 99.3%; for `COc1cc(Nc2ncccc2C(=O)Nc2nc3ccc(F)cc3s2)cc(OC)c1OC`: 136%.
On to `CC(=O)Cc1cc(-c2cc(CC(C)=O)[nH]n2)n[nH]1`, for which the growth is 88.1%.
The same measure for `Cc1nc2c(c(=O)[nH]1)C(c1ccccc1)c1ccc3ccccc3c1O2` (stereo not given): -2.8% (active); for `C/C(=C(\c1ccc(OCCCN(C)C)cc1)c1ccc(OC(=O)Cc2ccccc2)cc1)c1ccc(Cl)cc1`: 78%; for `COc1cc(-c2nc3occn3c2-c2ccnc(NCCCNS(=O)(=O)c3ccccc3)n2)ccc1F`: 39.6%.
The same measure for `CC(=O)Oc1csc(N(C(C)=O)c2cccc(C(F)(F)F)c2)n1`: 107%; for `CCOc1ccc(N2C(N)=NC(N)=NC2(C)C)cc1`: 16.4%.
The same measure for `COc1ccc(-c2nn(-c3cccc(NC(=O)Nc4ccc(Cl)c(C(F)(F)F)c4)c3)cc2-c2ccncc2)cc1Cl`: -11.3% (active).
